Data published in the supplement of paper PMC7411054.
Where a name gives a salt, the structure may show the parent alone.

Key:
Assay in all cases: phenotypically active (imaging signature differs from DMSO and reproducible) at any of 0.3-9 uM (binary (1 = active, 0 = inactive)); higher = active
Details in all cases: treatment time: 24 h
[1] = tested on: A549-ACTB-RAB5A
Summary of the method: (§1)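 The reporter lines, fifteen in total and built by gene editing in A549, HepG2 and WPMY1 cells, used BFP for segmentation alongside GFP and RFP/FusionRed markers. Each was treated at 0.3, 1, 3 or 9 µM for 24 h in four wells and then imaged live, with live-cell features normalised to solvent control wells. Deviation meant ≥3 of 4 wells beyond the 95th percentile of control Euclidean distances; reproducibility meant a median replicate Pearson correlation above the 95th percentile of non-replicates. Only conditions meeting both were scored as phenotypically active.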

[2] = tested on: A549-CANX-COX4
Summary of the method: as §1

[3] = tested on: A549-GM130-SQSTM1
Summary of the method: as §1

[4] = tested on: A549-TP53BP1-CLTA
Summary of the method: as §1

[5] = tested on: A549-TUBA1B-RELA
Summary of the method: as §1

[6] = tested on: HepG2-ACTB-RAB5A
Summary of the method: as §1

[7] = tested on: HepG2-CANX-COX4
Summary of the method: as §1

[8] = tested on: HepG2-GM130-SQSTM1
Summary of the method: as §1

[9] = tested on: HepG2-TP53BP1-CLTA
Summary of the method: as §1

[10] = tested on: HepG2-TUBA1B-RELA
Summary of the method: as §1

[11] = tested on: WPMY1-ACTB-RAB5A
Summary of the method: as §1

[12] = tested on: WPMY1-CANX-COX4
Summary of the method: as §1

[13] = tested on: WPMY1-GM130-SQSTM1
Summary of the method: as §1

[14] = tested on: WPMY1-TP53BP1-CLTA
Summary of the method: as §1

[15] = tested on: WPMY1-TUBA1B-RELA
Summary of the method: as §1

Measured: phenotypically active

Cc1[nH]c2ccccc2c1CCNC(=O)c1ccccc1F
inactive: [1] 0 | [2] 0 | [3] 0 | [4] 0 | [5] 0 | [6] 0 | [7] 0 | [8] 0 | [9] 0 | [10] 0 | [11] 0 | [12] 0 | [13] 0 | [14] 0 | [15] 0

COc1cc2c(cc1OC)C(=O)C(CC1CCN(Cc3ccccc3)CC1)C2 (stereo not given) [donepezil]
inactive: [1] 0 | [2] 0 | [3] 0 | [4] 0 | [5] 0 | [6] 0 | [7] 0 | [8] 0 | [9] 0 | [10] 0 | [11] 0 | [12] 0 | [13] 0 | [14] 0 | [15] 0

C[N+]1(C)[C@@H]2C[C@@H](OC(=O)C(O)(c3cccs3)c3cccs3)C[C@H]1[C@@H]1O[C@@H]12 [Tiotropium bromide]
inactive: [1] 0 | [2] 0 | [3] 0 | [4] 0 | [5] 0 | [6] 0 | [7] 0 | [8] 0 | [9] 0 | [10] 0 | [11] 0 | [12] 0 | [13] 0 | [14] 0 | [15] 0

O=C(NCC1CCCCN1)c1cc(OCC(F)(F)F)ccc1OCC(F)(F)F (stereo not given) [flecainide]
inactive: [1] 0 | [2] 0 | [3] 0 | [4] 0 | [5] 0 | [6] 0 | [7] 0 | [8] 0 | [9] 0 | [10] 0 | [11] 0 | [12] 0 | [13] 0 | [14] 0 | [15] 0

O=C(/C=C\c1ccc(O)c(O)c1)O[C@H]1C[C@](OC(=O)/C=C/c2ccc(O)c(O)c2)(C(=O)O)C[C@H](O)[C@H]1O [Cynarin]
inactive: [1] 0 | [2] 0 | [3] 0 | [4] 0 | [5] 0 | [6] 0 | [7] 0 | [8] 0 | [9] 0 | [10] 0 | [11] 0 | [12] 0 | [13] 0 | [14] 0 | [15] 0

NC(=O)c1ncn([C@@H]2O[C@H](CO)[C@@H](O)[C@H]2O)c1N
inactive: [1] 0 | [2] 0 | [3] 0 | [4] 0 | [5] 0 | [6] 0 | [7] 0 | [8] 0 | [9] 0 | [10] 0 | [11] 0 | [12] 0 | [13] 0 | [14] 0 | [15] 0

CN(CCOc1ccc(C[C@H](Nc2ccccc2C(=O)c2ccccc2)C(=O)O)cc1)c1ccccn1 [GW 1929 hydrochloride]
inactive: [1] 0 | [2] 0 | [3] 0 | [4] 0 | [5] 0 | [6] 0 | [7] 0 | [8] 0 | [9] 0 | [10] 0 | [11] 0 | [12] 0 | [13] 0 | [14] 0 | [15] 0

CN(C)CCc1c[nH]c2ccc(C[C@H]3COC(=O)N3)cc12 [zolmitriptan]
inactive: [1] 0 | [2] 0 | [3] 0 | [4] 0 | [5] 0 | [6] 0 | [7] 0 | [8] 0 | [9] 0 | [10] 0 | [11] 0 | [12] 0 | [13] 0 | [14] 0 | [15] 0

CCC(NC(C)C)C(O)c1ccc(O)c(O)c1 (stereo not given) [isoetharine]
inactive: [1] 0 | [2] 0 | [3] 0 | [4] 0 | [5] 0 | [6] 0 | [7] 0 | [8] 0 | [9] 0 | [10] 0 | [11] 0 | [12] 0 | [13] 0 | [14] 0 | [15] 0

O=P(O)(O)C(O)(Cc1cccnc1)P(=O)(O)O [risedronate]
inactive: [1] 0 | [2] 0 | [3] 0 | [4] 0 | [5] 0 | [6] 0 | [7] 0 | [8] 0 | [9] 0 | [10] 0 | [11] 0 | [12] 0 | [13] 0 | [14] 0 | [15] 0

CCc1ccc(CCOc2ccc(CC3SC(=O)NC3=O)cc2)nc1 (stereo not given) [Pioglitazone hydrochloride]
inactive: [1] 0 | [2] 0 | [3] 0 | [4] 0 | [5] 0 | [6] 0 | [7] 0 | [8] 0 | [9] 0 | [10] 0 | [11] 0 | [12] 0 | [13] 0 | [14] 0 | [15] 0

CC(C)(C)NS(=O)(=O)c1cncc(-c2cc(F)c3nc(N)nn3c2)c1
inactive: [1] 0 | [2] 0 | [3] 0 | [4] 0 | [5] 0 | [6] 0 | [7] 0 | [8] 0 | [9] 0 | [10] 0 | [11] 0 | [12] 0 | [13] 0 | [14] 0 | [15] 0

Cc1c(-c2ccccc2)oc2c(C(=O)OCCN3CCCCC3)cccc2c1=O [flavoxate]
inactive: [1] 0 | [2] 0 | [3] 0 | [4] 0 | [5] 0 | [6] 0 | [7] 0 | [8] 0 | [9] 0 | [10] 0 | [11] 0 | [12] 0 | [13] 0 | [14] 0 | [15] 0

OC(CCN1CCCCC1)(c1ccccc1)C1CC2C=CC1C2 (stereo not given) [biperiden]
inactive: [1] 0 | [2] 0 | [3] 0 | [4] 0 | [5] 0 | [6] 0 | [7] 0 | [8] 0 | [9] 0 | [10] 0 | [11] 0 | [12] 0 | [13] 0 | [14] 0 | [15] 0

O=C1NC(=O)/C(=C\c2cccc(C(F)(F)F)c2)S1
inactive: [1] 0 | [2] 0 | [3] 0 | [4] 0 | [5] 0 | [6] 0 | [7] 0 | [8] 0 | [9] 0 | [10] 0 | [11] 0 | [12] 0 | [13] 0 | [14] 0 | [15] 0

COCCc1ccc(OCC(O)CNC(C)C)cc1 (stereo not given) [metoprolol]
inactive: [1] 0 | [2] 0 | [3] 0 | [4] 0 | [5] 0 | [6] 0 | [7] 0 | [8] 0 | [9] 0 | [10] 0 | [11] 0 | [12] 0 | [13] 0 | [14] 0 | [15] 0

O=C1N[C@@H]2[C@@H](O)[C@@H](O)[C@H](O)[C@@H](CO)N2C1=O [Kifunensine]
inactive: [1] 0 | [2] 0 | [3] 0 | [4] 0 | [5] 0 | [6] 0 | [7] 0 | [8] 0 | [9] 0 | [10] 0 | [11] 0 | [12] 0 | [13] 0 | [14] 0 | [15] 0

O=C(O)CCN(O)C(=O)CCCCCCCCC1CC1
inactive: [1] 0 | [2] 0 | [3] 0 | [4] 0 | [5] 0 | [6] 0 | [7] 0 | [8] 0 | [9] 0 | [10] 0 | [11] 0 | [12] 0 | [13] 0 | [14] 0 | [15] 0

Cc1cc(O)cc2c1C(=O)Oc1cc3c(c(O)c1O2)C(=O)OC3 [Variolaric acid]
inactive: [1] 0 | [2] 0 | [3] 0 | [4] 0 | [5] 0 | [6] 0 | [7] 0 | [8] 0 | [9] 0 | [10] 0 | [11] 0 | [12] 0 | [13] 0 | [14] 0 | [15] 0

CC(C)(C)NC[C@H](O)c1ccc(O)c(CO)c1 [levalbuterol]
inactive: [1] 0 | [2] 0 | [3] 0 | [4] 0 | [5] 0 | [6] 0 | [7] 0 | [8] 0 | [9] 0 | [10] 0 | [11] 0 | [12] 0 | [13] 0 | [14] 0 | [15] 0

CCCCCCCCCCCCCCCC(=O)C(F)(F)F
inactive: [1] 0 | [2] 0 | [3] 0 | [4] 0 | [5] 0 | [6] 0 | [7] 0 | [8] 0 | [9] 0 | [10] 0 | [11] 0 | [12] 0 | [13] 0 | [14] 0 | [15] 0

Cc1occc(=O)c1O [3-hydroxy-2-methyl-4-pyrone]
inactive: [1] 0 | [2] 0 | [3] 0 | [4] 0 | [5] 0 | [6] 0 | [7] 0 | [8] 0 | [9] 0 | [10] 0 | [11] 0 | [12] 0 | [13] 0 | [14] 0 | [15] 0

C(=C/c1ccccc1)/CN1CCN(C(c2ccccc2)c2ccccc2)CC1 [cinnarazine]
inactive: [1] 0 | [2] 0 | [3] 0 | [4] 0 | [5] 0 | [6] 0 | [7] 0 | [8] 0 | [9] 0 | [10] 0 | [11] 0 | [12] 0 | [13] 0 | [14] 0 | [15] 0

CC(C(=O)Nc1cccc(/N=C/c2c(O)ccc3ccccc23)c1)c1ccccc1 (stereo not given) [Salermide]
inactive: [1] 0 | [2] 0 | [3] 0 | [4] 0 | [5] 0 | [6] 0 | [7] 0 | [8] 0 | [9] 0 | [10] 0 | [11] 0 | [12] 0 | [13] 0 | [14] 0 | [15] 0

COc1ccc([C@@H]2CC(=O)c3c(O)cc(O)cc3O2)cc1O [Hesperetin]
inactive: [1] 0 | [2] 0 | [3] 0 | [4] 0 | [5] 0 | [6] 0 | [7] 0 | [8] 0 | [9] 0 | [10] 0 | [11] 0 | [12] 0 | [13] 0 | [14] 0 | [15] 0

Cc1ccc(-c2c(-c3nn(C)c4ncnc(N5CC[C@H](N6CCCCC6)C5)c34)cnn2C)cc1
inactive: [1] 0 | [2] 0 | [3] 0 | [4] 0 | [5] 0 | [6] 0 | [7] 0 | [8] 0 | [9] 0 | [10] 0 | [11] 0 | [12] 0 | [13] 0 | [14] 0 | [15] 0

O=C1c2ccccc2C(Cc2ccncc2)(Cc2ccncc2)c2ccccc21
inactive: [1] 0 | [2] 0 | [3] 0 | [4] 0 | [5] 0 | [6] 0 | [7] 0 | [8] 0 | [9] 0 | [10] 0 | [11] 0 | [12] 0 | [13] 0 | [14] 0 | [15] 0
